About 2,800 (5.1%) of roughly 55,000 […] were called active. Rule as the data show it: active = GI50 up to about 1.1 µM and inactive = higher. A selection follows. Entries with a potency or affinity are not part of this list.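 48-hour exposure; five concentrations; linearly interpolated endpoints. At the GI50, growth is halved.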
System: SK-MEL-2
Experiment: NCI tumour cell line growth inhibition, 48 h

Substance | GI50
[Bis(aminomethyl)pentamethylenesilane]tetrachloropaltinum(IV), CHEMBL2146204 | 5.71 µM
[Bis(aminomethyl)dimethylsilane]tetrachloroplatinum(IV), CHEMBL2146190 | 19.1 µM
[Bis(aminomethyl)tetramethylenesilane]dichloropaltinum(II), CHEMBL2146205 | 30.9 µM
[Bis(aminomethyl)dimethylsilane]dichloroplatinum (II), CHEMBL2146201 | 65.5 µM
[Bis(aminomethyl)ethylmethylsilane]tetrachloroplatinum(IV), CHEMBL2146192 | 5.5 µM
CISPLATIN, CHEMBL11359 | 5.07 µM
mu-(1,7-nanodiamine-N,N')bis-(cis-aminedichloroplatimum (II)), CHEMBL2146215 | 38.9 µM
[Bis(aminomethyl)tetramethylenesilane]tetrachloropaltinum(IV), CHEMBL2146189 | 6.64 µM
[Bis(aminomethyl)diethylsilane]tetrachloroplatinum(IV), CHEMBL2146203 | 3.1 µM
[Bis(aminomethyl)pentamethylenesilane]dichloropaltinum(II), CHEMBL2146202 | 7.57 µM
cis-Bis[[(trimethylsilyl)methyl]amino]tetrachloroplatinum(IV), CHEMBL2146191 | 2.88 µM
